Screening data (PubChem BioAssay)
An excerpt weighted towards active compounds, which were near 2.9% of everything screened.
MEKK2 mut-MEK5 – signal of MEK5 binding to mutant human MEKK2 PB1 domain; percent response, % at 10 µM; bead flow cytometry, Alexa488-MEK5 binding to MEKK2 mutant; 290,000 tested, 0.35% active; in the data active = percent response above about 24%, passing the limit was not always enough
MEKK2wt PB1 HTS – raises or lowers MEK5 binding to wildtype human MEKK2 PB1 domain; Q9Y2U5; bead flow cytometry, Alexa488-MEK5 binding to MEKK2 WT; actives lie on both sides; binding response (% of control), % at 10 µM; 290,000 tested, 1.1% active; AID 1531; in the data active = binding response below about 67% or above about 130%
MEKK3 PB1 HTS – modulators (inhibitors or enhancers) of MEK5 binding to human MEKK3 PB1 domain; binding response (% of control), % at 10 µM; AID 1529; 290,000 tested, 1.4% active; bead-based flow cytometry, Alexa488-MEK5 binding to MEKK3; actives lie on both sides; 0 = blocked by unlabeled MEK5, 100 = vehicle; Q99759;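 active = binding response more than 3 SD above or below the average of its plate-row segment, actives on both sides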;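 also: Alexa488 bead fluorescence after subtracting the streptavidin-only scavenger bead signal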
Target sequence (Q99759 whole entry, looked up, the tested form may be a part): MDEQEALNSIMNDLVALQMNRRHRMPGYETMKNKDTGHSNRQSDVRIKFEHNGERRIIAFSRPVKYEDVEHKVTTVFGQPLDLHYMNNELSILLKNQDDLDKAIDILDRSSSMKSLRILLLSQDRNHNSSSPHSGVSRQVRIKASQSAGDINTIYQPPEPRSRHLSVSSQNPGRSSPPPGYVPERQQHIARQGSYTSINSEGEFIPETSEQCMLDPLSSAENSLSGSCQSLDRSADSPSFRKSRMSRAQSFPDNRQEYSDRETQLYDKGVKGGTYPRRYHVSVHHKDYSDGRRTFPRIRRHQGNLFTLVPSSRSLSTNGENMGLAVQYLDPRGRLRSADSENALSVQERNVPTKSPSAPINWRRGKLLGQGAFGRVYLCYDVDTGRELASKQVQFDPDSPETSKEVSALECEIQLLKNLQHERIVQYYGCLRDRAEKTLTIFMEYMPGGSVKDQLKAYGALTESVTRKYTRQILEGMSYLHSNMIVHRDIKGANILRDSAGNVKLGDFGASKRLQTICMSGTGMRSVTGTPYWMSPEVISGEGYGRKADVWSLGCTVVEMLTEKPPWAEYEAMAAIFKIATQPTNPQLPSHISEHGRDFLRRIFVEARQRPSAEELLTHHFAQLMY
GRK2 inh – blocks RNA aptamer binding to human GRK2 | 330,000 tested, 0.59% active | inhibition of aptamer binding, % at 10 µM | P25098 | AID 488847 | bead flow cytometry, FAM-aptamer displacement from GRK2;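 active = inhibition of aptamer binding above 40%, roughly 3 SD of noise, on plates passing a quality check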;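 also: median bead fluorescence of bound FAM aptamer so fluorescent compounds give negative values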
Beta2AR agonist – human beta-2 adrenergic receptor agonism by FAP. P07550. Am2.2-beta2AR cells, FAP receptor internalization, flow cytometry. response, % (concentration not given with the values). 340,000 tested, 0.43% active. AID 504454;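 active = response above a set limit, near 3 SD of response in nonfluorescent compounds, cut at about 42% in these data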
MEKK2wt confirm – raises or lowers MEK5 binding to wildtype human MEKK2, retest; bead flow cytometry, Alexa488-MEK5 binding to MEKK2 WT; actives lie on both sides; binding response (% of control), % at 10 µM; AID 1892; 5,900 tested, 2.4% active; shares compounds with MEKK3 PB1 HTS; in the data active = binding response below about 16% or above about 210%; inactive = in between
MEKK2mut-MEK5 – signal of MEK5 binding to mutant human MEKK2, retest | shares compounds with MEKK3 PB1 HTS | bead flow cytometry, Alexa488-MEK5 binding to MEKK2 mutant | percent response, % at 10 µM | 5,900 tested, 2% active | AID 1893; in the data active = percent response mostly above about 71%, no sharp cut-off; inactive = mostly below about 38%;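 also: higher means compound restores mutant binding toward wildtype level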
MEKK3 confirm – confirmation of inhibitors of MEK5 binding to human MEKK3 | AID 1894 | shares compounds with MEKK3 PB1 HTS | binding response (% of control), % at 10 µM | 5,900 tested, 1.8% active | bead flow cytometry, Alexa488-MEK5 binding to MEKK3; hits give low values;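 active = binding response below 72% of control, or above a set upper limit, though filed actives all read lower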;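 also: 100% = DMSO only wells and 0% = binding blocked by excess unlabeled MEK5; lower values mean stronger disruption of MEK5 binding to MEKK3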
Active calls of the source: *; x = no result given; [ ] = dose if it differs, or a comment.

SMILES | MEKK2 mut-MEK5 | MEKK2wt PB1 HTS | MEKK3 PB1 HTS | GRK2 inh | Beta2AR agonist | MEKK2wt confirm | MEKK2mut-MEK5 | MEKK3 confirm
CC(C)CCNC(=S)Nc1ccc([N+](=O)[O-])cc1 | 0 | 106 | 129* | 0 | -7 | 104 | -7 | 101
COc1ccc(CCNC(=O)CN(C)S(=O)(=O)c2cccs2)cc1 | x | x | x | 0 | 6 | x | x | x
CCC1(c2ccccc2)NC(=O)N(CC(=O)NNC(=O)c2ccc(F)cc2)C1=O (configuration not stated) | x | x | x | x | 4 | x | x | x
Nc1[nH]n(-c2ccccc2)c(=O)c1N=Nc1ccc2c(c1)OCCO2 | -9 | 80 | 75*[inhibitor] | 0 | 6 | 98 | -2 | 103
CCC(C)NC(=O)CN(c1cc(Cl)ccc1OC)S(C)(=O)=O (configuration not stated) | 1 | 114 | 140* | 4 | -11 | 99 | -6 | 99
CCCCCc1cc(=O)oc2c(C(CCN3CCCC(C)C3)c3cc(OC)c(OC)c(OC)c3)c(OC)cc(OC)c12 (configuration not stated) | 29* | 163* | 115 | 1 | 14 | 203 | 45 | 110
COc1ccc(C(C(=O)NC2CCCCC2)N(Cc2cccnc2)C(=O)c2snc(C(N)=O)c2N)cc1 (configuration not stated) | 2 | 99 | 99 | 1 | -15 | x | x | x
COc1cc2nc(N3CCN(C(=O)OCc4ccccc4)[C@H](C(=O)NC(C)(C)C)C3)nc(N)c2cc1OC | x | x | x | 0 | 10 | x | x | x
O=C(N/N=C/c1ccc(F)cc1)c1sccc1OCc1ccc(F)cc1 | 1 | 95 | 98 | 4 | -25 | x | x | x
C/C=C1\COC(C(=O)NCc2ccccc2)(C(F)(F)F)C=C1C=C1CCCCC1 (configuration not stated) | 1 | 102 | 104 | 3 | 4 | x | x | x
CCOC(=O)C1=C(c2ccccc2)NC(N)=NC1c1ccc(OCc2ccc(C(=O)OC)cc2)cc1 (configuration not stated) | 49 | 194* | 109 | 0 | 4 | 260* | 76* | 112
Cc1cc(/C=C2/NC(=O)NC2=O)c(C)n1C | -2 | 97 | 99 | 3 | -1 | x | x | x
c1ccc(N/N=C2\CCCc3ccccc32)nc1 | 2 | 99 | 101 | 3 | -3 | x | x | x
CC(=O)Nc1ccc(OS(=O)(=O)c2cc(Cl)ccc2C)cc1 | 0 | 103 | 102 | 1 | -18 | x | x | x
O=C(Nc1ccc(S(=O)(=O)N2CCCCC2)cc1)c1ccc(CN2CCOCC2)cc1 | 5 | 89 | 74*[inhibitor] | 0 | 15 | 104 | 2 | 107
CCN(Cc1ccccc1)c1ccc(/C=N/NC(=S)NC(C)C)cc1 | -1 | 82 | 59*[inhibitor] | 1 | 9 | 146 | 19 | 107
O=C(NCCCN1CCOCC1)C1CC(=O)N(CCc2ccccc2)C1 (configuration not stated) | 2 | 103 | 100 | 0 | 2 | x | x | x
Fc1cccc(Cl)c1Cn1nnc2c(NCc3ccncc3)ncnc21 | 63* | 82 | 104 | 0 | 3 | 104 | -4 | 95
Cc1csc(SCC(=O)Nc2ccc3[nH]c(=O)[nH]c3c2)n1 | x | x | x | 0 | 0 | x | x | x
COc1ccc(-c2nc(CN3CCN(c4cc(C)nc(C)c4)CC3)c(C)o2)c2ccccc12 | -6 | 158* | 107 | 0 | 34 | 161 | 26 | 106
COC(=O)c1sc2nc[nH]c(=O)c2c1C | x | x | x | 4 | 32 | x | x | x
CCc1nc(C)ccc1OC(=O)C12CC3CC(CC(C3)C1)C2 | 3 | 138* | 106 | 3 | 6 | 92 | -10 | 94
O=C(C1CCN(S(=O)(=O)N2CCC3(CC2)OCCO3)CC1)N1CCc2ccccc2C1 | x | x | x | 2 | -20 | x | x | x
CSCCC(C(=O)OCC(=O)c1ccc(C)c(C)c1)N1C(=O)c2cc(Cl)c(Cl)cc2C1=O (configuration not stated) | -15 | 2.0*[inhibitor] | 2.0*[inhibitor] | 2 | 4 | 90 | -4 | 97
CCC(C)NCCOc1cccc(Br)c1 (configuration not stated) | -1 | 100 | 157* | 1 | 3 | 103 | 2 | 101
SMILES | MEKK2 mut-MEK5 | MEKK2wt PB1 HTS | MEKK3 PB1 HTS | GRK2 inh | Beta2AR agonist | MEKK2wt confirm | MEKK2mut-MEK5 | MEKK3 confirm
COc1ccc(CNC(=O)c2nn(-c3ccccc3)cc2OC)cc1 | 5 | 101 | 100 | 3 | -19 | x | x | x
Cc1ccc(C)c(N2N=C(C(=O)Nc3ccc(N4CCOCC4)cc3)CCC2=O)c1 | x | x | x | x | 2 | x | x | x
Cc1cc(C(=O)NCCCN2CCCC2=O)no1 | -10 | 87 | 87 | 0 | -2 | x | x | x
O=C(CNC(=O)c1ccccc1Cl)N/N=C/c1ccc2c(c1)OCO2 | -5 | 95 | 101 | 0 | 7 | x | x | x
C=CCn1c(=O)/c(=C2/Sc3ccccc3N2CC)s/c1=C1/C(=O)NN=C1C | -10 | 57*[inhibitor] | 76 | 42* | x | 104 | 1 | 104
Cc1nnc(NCc2n[nH]c(=O)c3ccccc23)c2ccccc12 | -6 | 41*[inhibitor] | 31*[inhibitor] | 1 | 20 | 95 | -2 | 93
Cc1ccc(S(=O)(=O)N=Nc2c(O)[nH]c3ccccc23)cc1 | 6 | 121 | 126* | 0 | 3 | 104 | 4 | 105
CCN(CC)CCOC(=O)c1ccc(NC(=O)CCCN2C(=O)S/C(=C/c3ccc(OC)cc3)C2=S)cc1 | 44* | 192* | 106 | 0 | 4 | 111 | 2 | 87
CC(C)C[C@H](NC(=O)c1[nH]cnc1C(=O)N[C@@H](Cc1ccccc1)C(=O)OCc1ccccc1)C(=O)OCc1ccccc1 | -10 | 91 | 101 | 1 | -1 | x | x | x
COc1ccc(C)cc1NC(=O)c1cc(S(=O)(=O)N2CCCCC2)ccc1N1CCOCC1 | x | x | x | 0 | 5 | x | x | x
Cc1cc(NC(=O)c2cccc(S(=O)(=O)N3CCCCC3)c2)no1 | -5 | 89 | 98 | 26 | -15 | x | x | x
Cc1nc(-c2ccccn2)nc(SCC(=O)c2ccc(F)cc2)c1Cl | 31 | 113 | 134* | 0 | -2 | 103 | -1 | 97
Cc1nc(-c2ccc(Cl)cc2)sc1C1(C)CC(c2ccc(F)cc2)=NO1 (configuration not stated) | -8 | 102 | 103 | 0 | -2 | x | x | x
CCOC(=O)c1c(NC(=O)COC(=O)/C=C/c2ccccc2)sc(C(=O)NC)c1C | x | x | x | 2 | -9 | x | x | x
C=CCn1c(SCC(=O)Nc2ccc(F)cc2)nnc1-c1cnccn1 | 5 | 106 | 103 | 3 | 0 | x | x | x
O=C(O)C1Cc2[nH]cnc2C(c2ccccc2O)N1 (configuration not stated) | -1 | 92 | 60*[inhibitor] | 0 | -2 | 96 | -2 | 96
CCC(C(=O)OC)n1cnc2c(nnn2-c2ccc(F)cc2)c1=O (configuration not stated) | 3 | 103 | 103 | 1 | 3 | x | x | x
CCn1c(SCC(=O)N2CCCC2)nc2ccccc2c1=O | 5 | 52*[inhibitor] | 74*[inhibitor] | 1 | -7 | 105 | 7 | 109
